Measured values published in PubChem BioAssay (NCATS).
Results filed as inconclusive are left out. The source made the active and inactive calls. Unless noted, calls come from the whole dose curve; as a rule, active = well fitted curve in the direction sought with a large enough effect; inconclusive = small, poorly fitted or top-dose-only effect, or another doubt; inactive = no such curve, though single readings can be large; an effect the other way counts as inactive or inconclusive.

How the values were obtained:
[1] = target: Single-stranded DNA cytosine deaminase (Homo sapiens) (UniProt Q9GZX7); experiment: Validation qHTS assay for inhibitors of Activation Induced Cytidine Deaminase (AID): AID signal (AID 1347429); note: % is set by controls: 0 for no effect and ±100 for the full control effect
Single-stranded DNA cytosine deaminase (Homo sapiens), sequence (Q9GZX7 whole entry, looked up): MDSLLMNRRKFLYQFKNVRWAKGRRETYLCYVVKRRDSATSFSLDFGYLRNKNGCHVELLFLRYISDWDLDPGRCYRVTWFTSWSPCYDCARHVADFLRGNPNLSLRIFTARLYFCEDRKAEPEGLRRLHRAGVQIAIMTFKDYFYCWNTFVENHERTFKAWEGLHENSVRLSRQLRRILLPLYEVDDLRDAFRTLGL
Summary of the method: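 AID and UDG were combined and compounds added at final up to 114 uM, then DJC20/DJC23 FRET substrate was added for 4 hr at room temperature. NaOH was then added for 30 min before fluorescence was read at 540/590 nm.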

[2] = target: Calcium and integrin-binding protein 1 (Homo sapiens) (UniProt Q99828); experiment: Validation qHTS for Identification of Calcium Integrin Binding protein 1 (CIB1) Competitor (AID 1508618); note: potency is the fitted concentration of half-maximal effect
Calcium and integrin-binding protein 1 (Homo sapiens), sequence (Q99828 whole entry, looked up): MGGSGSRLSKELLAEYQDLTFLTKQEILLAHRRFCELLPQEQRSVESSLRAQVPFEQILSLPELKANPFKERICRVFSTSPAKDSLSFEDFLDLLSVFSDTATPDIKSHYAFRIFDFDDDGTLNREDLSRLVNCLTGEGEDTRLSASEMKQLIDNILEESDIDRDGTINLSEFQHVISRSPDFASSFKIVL
Summary of the method: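 Fluorescence polarization with 1 uM CIB1-GST and 100 nM FITC-alphaIIb peptide in HEPES pH 7.4, NaCl, 5 mM CaCl2, Tween20. Compounds at up to 114 uM final, preincubated with protein 15 min; read after 15 min more at RT.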

[3] = Primary qHTS for small molecule stabilizers of the endoplasmic reticulum resident proteome: Secreted ER Calcium Modulated Protein (SERCaMP) assay (AID 1508630); note: % is set by controls: 0 for no effect and ±100 for the full control effect
Summary of the method: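 GLuc-SERCaMP-expressing SH-SY5Y cells, pretreated 16 h with compound, are challenged with thapsigargin to empty ER calcium stores; after 4 h, coelenterazine is added directly to the medium and luminescence is imaged.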

[4] = target: Papain (Carica papaya) (UniProt P00784); experiment: Primary qHTS assay for inhibitors of the protease papain (AID 1645873);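 note: papain turnover of Z-FR-AMC read as the AMC fluorescence gain over 10 min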; note: potency is the fitted concentration of half-maximal effect
Papain (Carica papaya), sequence (P00784 whole entry, looked up): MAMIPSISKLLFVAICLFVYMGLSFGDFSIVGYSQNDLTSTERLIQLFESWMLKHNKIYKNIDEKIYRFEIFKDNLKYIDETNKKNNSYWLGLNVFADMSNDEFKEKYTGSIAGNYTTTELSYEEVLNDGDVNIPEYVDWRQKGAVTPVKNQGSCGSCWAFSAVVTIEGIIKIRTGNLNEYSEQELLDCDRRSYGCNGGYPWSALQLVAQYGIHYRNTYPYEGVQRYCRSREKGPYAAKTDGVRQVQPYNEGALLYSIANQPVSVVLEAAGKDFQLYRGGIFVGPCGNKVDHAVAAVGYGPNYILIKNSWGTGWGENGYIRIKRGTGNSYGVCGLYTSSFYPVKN

[5] = Primary qHTS for inhibitors of La Crosse Virus (LACV) - induced cell death in SH-SY5Y cells (AID 1508616);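 note: top concentration of the series differs between compounds; 0% = infected DMSO wells and 100% = uninfected DMSO wells; higher means more rescue of cells from virus-induced death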
Summary of the method: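 Luminescent ATP readout (ATPLite 1step, 5 min room temperature) measured rescue from LACV-induced death after 6 days of infection at 0.01 MOI; normalized to infected DMSO wells and uninfected DMSO wells.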

[6] = Counterscreen qHTS for small molecule stabilizers of the endoplasmic reticulum resident proteome: GLuc-NoTag assay (AID 1508627);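 note: SH-SY5Y cells given compound then 100 nM thapsigargin to empty ER calcium; series mostly up to about 76 µM; 0% = thapsigargin alone and -100% = DMSO vehicle control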
Summary of the method: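 SH-SY5Y cells stably expressing constitutively secreted GLuc (no SERCaMP tag) were pre-incubated 5 h, treated with compound for 19 h, then 100 nM thapsigargin for 4 h at 37C; medium GLuc read by coelenterazine luminescence.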

[7] = Cell Viability qHTS for small molecule stabilizers of the endoplasmic reticulum resident proteome (AID 1508629); settings: cell viability counter-screen, 100 nM thapsigargin for final 4 h;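 note: human SH-SY5Y neuroblastoma cells carrying the GLuc-SERCaMP reporter; compound exposure about 46 h in total before the viability read; % is set by controls: 0 for no effect and ±100 for the full control effect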
[8] = target: Cytochrome P450 2C9 (Homo sapiens) (UniProt P11712); experiment: Cytochrome P450 family 2 subfamily C member 9 (CYP2C9) small molecule antagonists: luciferase biochemical (cell-free) qHTS assay (AID 1645842; active = well fitted curve in the direction sought with a large enough effect in the repeat runs; an effect the other way counts as inactive or inconclusive; note: series mostly up to about 57 µM; % is set by controls: 0 for no effect and ±100 for the full control effect; nearly all actives have a fitted effect of over 55% in size)
Cytochrome P450 2C9 (Homo sapiens), sequence (P11712 whole entry, looked up): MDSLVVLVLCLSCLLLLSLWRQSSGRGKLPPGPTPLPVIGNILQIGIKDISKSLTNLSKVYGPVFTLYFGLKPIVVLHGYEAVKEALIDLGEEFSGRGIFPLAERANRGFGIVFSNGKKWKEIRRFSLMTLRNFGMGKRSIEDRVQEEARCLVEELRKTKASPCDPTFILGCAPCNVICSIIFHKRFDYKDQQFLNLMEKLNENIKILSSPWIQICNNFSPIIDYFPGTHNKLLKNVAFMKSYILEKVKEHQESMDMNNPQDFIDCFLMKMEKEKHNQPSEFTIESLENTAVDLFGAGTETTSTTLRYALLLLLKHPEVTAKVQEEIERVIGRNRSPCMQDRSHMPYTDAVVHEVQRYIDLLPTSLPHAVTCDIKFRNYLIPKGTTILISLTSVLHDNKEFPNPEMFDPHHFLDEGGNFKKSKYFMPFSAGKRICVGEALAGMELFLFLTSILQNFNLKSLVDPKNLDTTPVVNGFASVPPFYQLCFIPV
Description: National Center for Advancing Translational Sciences [NCATS] Assay Overview: Cytochrome P450 (CYP) enzymes are membrane-bound hemeproteins that play a key role in metabolism of drugs and xenobiotics. Assaying the effect of chemicals on CYP isozymes is useful to minimize the adverse drug reactions and toxicities in drug development process. Chemical compounds were tested for their effect on CYP enzyme activities by using P450-Glo (TM) screening systems (Promega Corporation, Madison, WI). These systems provide a luminescent method containing proluciferin substrates and are converted to luciferin products by CYP isozymes. The luciferin products formed are detected with a luciferin detection reagent, and the amount of light produced is proportional to CYP activity. […]
Assay Protocol Summary: Two ul of enzyme-substrate mix supplemented with 0.4% Bovine Serum Albumin was dispensed into medium binding white/solid 1536-well plates (Greiner Bio-One North America Inc., Monroe, NC) using a Flying Reagent Dispenser (FRD, Aurora Discovery, San Diego, CA). […] The reaction was stopped by adding 4 ul of detection reagent using an FRD and after 20 min incubation at room temperature, the luminescence signal was measured using a ViewLux plate reader (Perkin Elmer, Shelton, CT). Data were expressed as relative luminescence units.

CN(C)CCC(c1ccc(Br)cc1)c1ccccn1 (centres undefined)
inactive: Potency [1] | Potency [2] | Potency [3] | Potency [4]

CC(N)(Cc1ccc(O)cc1)C(=O)O (centres undefined)
inactive: Potency [5] | Potency [2] | Potency [3] | Potency [4]

NC(N)=N[C@@H](CCC(=O)O)C(=O)O
inactive: Potency [5] | Potency [2] | Potency [3] | Potency [4]

COc1ccc(-c2cc3ncc(C)n3c(Nc3ncccc3C(N)=O)n2)cc1OC
inactive: Potency [1] | Potency [2]

Cn1c(=O)c2[nH]c(C3CCCC3)nc2n(C)c1=O
inactive: Potency [1] | Potency [2] | Potency [3]

O=C1Cc2c([nH]c3ccc(Br)cc23)-c2ccccc2N1
inactive: Potency [1] | Potency [3] | Potency [4]

COc1ccc(NC(=O)c2ccc(-c3ccc(-c4noc(C)n4)cc3C)cc2)cc1N1CCN(C)CC1
inactive: Potency [1] | Potency [3] | Potency [4]

Nc1nc2ccc(Cl)cc2c2nc(-c3ccco3)nn12
inactive: Potency [1] | Potency [2] | Potency [3]
active: Potency [4] 22.4 µM

CCCn1c(=O)c2[nH]c(C3CCCC3)nc2n(CCC)c1=O
inactive: Potency [1] | Potency [3] | Potency [4]

NCC(O)C1CCCCCCC1 (centres undefined)
inactive: Potency [1] | Potency [2] | Potency [3] | Potency [4]

[N-]=[N+]=Nc1ccc(C(=O)CSC[C@H](NC(=O)CC[C@H](N)C(=O)O)C(=O)NCC(=O)O)cc1
inactive: Potency [5] | Potency [2] | Potency [3]

COc1ccccc1N1CCN(CCCNc2c(C)c(=O)n(C)c(=O)n2C)CC1
inactive: Potency [5] | Potency [2] | Potency [3] | Potency [4]

S=C(S)N1CCCC1
inactive: Potency [1] | Potency [2] | Potency [3] | Potency [4]

O=C(O)C1CCNCC1
inactive: Potency [5] | Potency [2] | Potency [3] | Potency [4]

CN1C2CCC1CC(OC(c1ccccc1)c1ccccc1)C2 (centres undefined)
inactive: Potency [1] | Potency [2] | Potency [6] | Potency [4]

CN1CCN(c2nc3cc(C(F)(F)F)ccc3n3cccc23)CC1
inactive: Potency [1] | Potency [4]

CN1CCCC1CCOC(C)(c1ccccc1)c1ccc(Cl)cc1 (centres undefined)
inactive: Potency [1] | max response [7] 8.32% | Potency [4]

CC(C)NC[C@H](O)COc1cccc2ccccc12
inactive: Potency [5] | Potency [2] | Potency [3] | outcome [8] | Potency [4]

CCN(c1nc(N)c(C(=O)N=C(N)N)nc1Cl)C(C)C
inactive: Potency [1] | Potency [4]

CCCCCCCCCCCCCCCCCCOC[C@H](COP(=O)([O-])OCC[N+](C)(C)C)OC
inactive: Potency [1] | Potency [2] | Potency [3] | Potency [4]

CC(C)(C)c1ccc(/C=C/C(=O)Nc2ccc3c(c2)OCCO3)cc1
inactive: Potency [5] | Potency [2] | Potency [3] | Potency [4]

O=c1cc(-c2ccccc2)[nH]c2nc(Cl)ccc12
inactive: Potency [1] | Potency [2] | Potency [3] | Potency [4]

O=c1oc(Cl)c(Cl)c2ccccc12
inactive: Potency [1] | Potency [3] | Potency [4]

C[C@](Cc1ccc(O)c(O)c1)(NN)C(=O)O
inactive: Potency [1] | Potency [2] | Potency [4]

CCN(CC)CCCCCCCCOC(=O)c1cc(OC)c(OC)c(OC)c1
inactive: Potency [1] | Potency [2] | Potency [3] | Potency [4]

O=c1cc(-c2ccccc2F)[nH]c2cc3c(cc12)OCO3
inactive: Potency [1] | Potency [2] | Potency [3]

Nc1ccc(-c2nc3ccc(-c4nc5ccc(N)cc5[nH]4)cc3[nH]2)cc1
inactive: Potency [1] | Potency [3]

NC1CCN(O)C1=O (centres undefined)
inactive: Potency [5] | Potency [2]

CCCCCCN(CCCCCC)C(=O)Cc1c(-c2ccc(F)cc2)[nH]c2ccccc12
inactive: Potency [5] | Potency [2] | Potency [3]

Nc1ccc2c3c(cccc13)C(=O)NC2=O
active: Potency [2] 2.51 µM
inactive: Potency [1] | Potency [3]

O[Si](CCCN1CCCCC1)(c1ccc(F)cc1)C1CCCCC1 (centres undefined)
inactive: Potency [1] | Potency [2] | Potency [4]

O=C(O)Cc1c[nH]c2ccc(O)cc12
inactive: Potency [1] | Potency [2] | Potency [4]

Cn1cc(C(F)(F)F)nc1-c1ccc(OCC(O)CNCCOc2ccc(O)c(C(N)=O)c2)cc1 (centres undefined)
inactive: Potency [5] | Potency [2] | Potency [3] | Potency [4]

COc1ccc2c(c1)c(CC(=O)O)c(C)n2C(=O)c1ccccc1
inactive: Potency [5] | Potency [2] | Potency [3] | Potency [4]

CCCCCC[C@@H]([C@@H](C)O)n1cnc2c(N)ncnc21
inactive: Potency [5] | Potency [2] | Potency [3] | Potency [4]

NC/C=C\C(=O)O
inactive: Potency [5] | Potency [3] | Potency [4]

COc1cc2c(CCNC(C)=O)c[nH]c2cc1O
inactive: Potency [5] | Potency [2] | Potency [4]

O=C(O)C1=CCCN(CCON=C(c2ccccc2)c2ccccc2)C1
inactive: Potency [5] | Potency [2] | Potency [3] | Potency [4]

NC1(C(=O)O)CCCCC1
inactive: Potency [5] | Potency [2] | Potency [3] | Potency [4]

CC1=C(C(=O)O)N2C(=O)[C@@H](NC(=O)C(N)C3=CCC=CC3)[C@H]2SC1 (some centres undefined)
inactive: Potency [5] | Potency [4]
